Compounds without any hit were thinned out: in the full panel of roughly 83,000, 20% have a hit.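 Interpretation: 100, growth as untreated; towards 0, rising growth inhibition; 0, no net growth; 0 to -100, cell death. Compounds scoring below 10 were considered active.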 The source made the active and inactive calls.
The compounds below were run on HL-60(TB) leukemia (assay: NCI-60 one-dose screen, 48 h (100 = growth as untreated, 0 = no growth, -100 = all killed)). Conditions: 10 µM unless noted.

SMILES | growth
N/C(=N\C(N)=N\c1nc2ccccc2s1)c1ccncc1Cl | 6.91% (active)
Cc1cc(-c2ccc(Cl)cc2)n(Cc2nnc(SCC(=O)Nc3ccc(S(N)(=O)=O)cc3)n2C2CCCCC2)n1 | 116% (inactive)
COc1ccccc1/C=C/C(=O)c1nnn(-c2ccc(F)cc2)c1C | 31.9% (inactive)
CCOc1cccc(-c2nc3sccn3c2-c2ccnc(S(C)(=O)=O)n2)c1 | 36.9% (inactive)
CC(C)Sc1nc(-c2ccccc2)c(C#N)c(N2CCOCC2)n1 | 105% (inactive)
